Active and inactive are the calls of the source. Unless noted, no rule for the calls is given here.
What was measured:
[1] = compound effects on lung adenocarcinoma cell viability – A549, calcein-AM fluorescence, 48 h, basal, profiling panel (AID 1162); details: higher = more signal; also: test concentration not given here
[2] = compound effects on differentiated 3T3-L1 adipocyte viability – cell-based, 3T3-L1 adipocytes, calcein-AM fluorescence, 48 h, basal, profiling panel (AID 1163); details: 3T3-L1 adipocytes viability, higher = more signal; also: test concentration not given here
[3] = compound effects on hepatocellular carcinoma cell viability – HepG2, calcein-AM fluorescence, 48 h, basal, profiling panel (AID 1164); details: higher = more signal; also: test concentration not given here
[4] = compound effects on multiple myeloma cell viability – MM1S, calcein-AM fluorescence, 48 h, basal, profiling panel (AID 1165); details: higher = more signal;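 also: viability of MM1S multiple myeloma cells under basal unstimulated conditions; test concentration not given here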
[5] = calcein-AM signal in unstimulated myeloma cells – cell-based, calcein-AM fluorescence, 48 h, PK04 Diversity Set, profiling panel (AID 1166); details: RPMI8226 myeloma viability, higher = more signal;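 also: cells grown under basal conditions without added stimulus; test concentration not given here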
[6] = JC-1 mitochondrial signal, unstimulated HepG2 cells – cell-based, JC-1 fluorescence, 24 h, 100 nL compound, profiling panel (AID 1167); details: HepG2 mitochondrial potential, higher = more signal; also: test concentration not given here
[7] = JC-1 mitochondrial signal, unstimulated adipocytes – cell-based, JC-1 fluorescence, 3T3-L1 adipocytes, 24 h, 100 nL compound, profiling panel (AID 1168); details: JC-1 mitochondrial fluorescence, higher = more signal, called active from +8 up or from −8 down; also: test concentration not given here
[8] = JC-1 mitochondrial signal, unstimulated myeloma cells – cell-based, JC-1 fluorescence, RPMI8226, 24 h, 100 nL compound, profiling panel (AID 1169); details: JC-1 mitochondrial potential fluorescence, higher = more signal; also: test concentration not given here
[9] = JC-1 mitochondrial signal, unstimulated MM1S myeloma – cell-based, JC-1 fluorescence, 24 h, 100 nL compound, profiling panel (AID 1170); details: MM1S mitochondrial potential, higher = more signal; also: test concentration not given here
[10] = resazurin metabolic signal in A549 cells – cell-based, resazurin fluorescence, 24 h, PK04 Diversity Set, profiling panel (AID 1171); details: A549 viability, higher = more signal, called active from +8 up or from −8 down; also: test concentration not given here
[11] = resazurin metabolic signal in HepG2 cells – cell-based, resazurin fluorescence, 24 h, PK04 Diversity Set, profiling panel (AID 1172); details: HepG2 viability, higher = more signal; also: test concentration not given here
[12] = budding yeast growth changes without added modifier – OD600, strain BY4716, 24 h, basal condition, primary screen (AID 1173); details: S. cerevisiae BY4716 growth, OD600, 24 h; higher = more signal, called active from +8 up or from −8 down
[13] = viability profiling in MM1S myeloma cells – cell-based, resazurin fluorescence, basal, 24 h, PK04 Diversity Set, profiling panel (AID 1174); details: higher = more signal, called active from +8 up or from −8 down; also: test concentration not given here
[14] = molecular target: Dihydroorotate dehydrogenase (quinone), mitochondrial (Plasmodium falciparum (isolate 3D7)) (UniProt Q08210); assay: inhibition of P. falciparum DHODH – biochemical, C-terminal His tag, absorbance 600 nm, primary screen (AID 1175); details: PfDHODH enzyme, DCIP absorbance 600 nm; higher = more signal, called active from +8 up or from −8 down;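 also: recombinant parasite enzyme with a five histidine tag at its C terminus; test concentration not given here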
[15] = inhibition of PAO1 biofilm formation – strain PAO1, LB-PBS medium, absorbance 600 nm, primary screen (AID 1176); also: test concentration not given here; details: P. aeruginosa PAO1 growth/biofilm, A600, 12 h; higher = more signal
[16] = growth modulation of vineyard yeast isolate – strain RM11-1a, OD600, basal, 24 h, primary screen (AID 1177);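 also: cultures grown under basal conditions with no added stressor; test concentration not given here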; details: S. cerevisiae RM11-1a growth, OD600, 24 h; higher = more signal, called active from +8 up or from −8 down
[17] = growth of efflux-deficient E. coli DRC39 – strain DRC39, OD650, 24 h, E. coli filamentation inducers, primary screen (AID 1178);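 also: growth measured as culture turbidity by optical density at 650 nm; test concentration not given here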; details: E. coli DRC39 acrAB, higher = more signal, called active from +8 up or from −8 down
[18] = growth of efflux-deficient E. coli DRC39 – strain DRC39, OD650, 48 h, E. coli filamentation inducers, primary screen (AID 1179);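 also: screen aims at cell division blockers that make cells filament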; details: E. coli DRC39 delta-acrAB growth, higher = more signal, called active from +8 up or from −8 down
[19] = viability profiling in RPMI8226 myeloma cells – cell-based, resazurin fluorescence, basal, 24 h, PK04 Diversity Set, profiling panel (AID 1180); details: higher = more signal;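 also: RPMI8826 multiple myeloma cell line at 5000 cells per well; test concentration not given here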
[20] = molecular target: E3 ubiquitin-protein ligase XIAP (Homo sapiens) (UniProt P98170); assay: small molecules binding XIAP protein – biophysical, small-molecule microarray, fluorescence 635 nm, primary screen (AID 1181); details: higher = more signal;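 also: score merges 667 nm emission and signal to noise over triplicate slides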
E3 ubiquitin-protein ligase XIAP (Homo sapiens), sequence (P98170 whole entry, looked up): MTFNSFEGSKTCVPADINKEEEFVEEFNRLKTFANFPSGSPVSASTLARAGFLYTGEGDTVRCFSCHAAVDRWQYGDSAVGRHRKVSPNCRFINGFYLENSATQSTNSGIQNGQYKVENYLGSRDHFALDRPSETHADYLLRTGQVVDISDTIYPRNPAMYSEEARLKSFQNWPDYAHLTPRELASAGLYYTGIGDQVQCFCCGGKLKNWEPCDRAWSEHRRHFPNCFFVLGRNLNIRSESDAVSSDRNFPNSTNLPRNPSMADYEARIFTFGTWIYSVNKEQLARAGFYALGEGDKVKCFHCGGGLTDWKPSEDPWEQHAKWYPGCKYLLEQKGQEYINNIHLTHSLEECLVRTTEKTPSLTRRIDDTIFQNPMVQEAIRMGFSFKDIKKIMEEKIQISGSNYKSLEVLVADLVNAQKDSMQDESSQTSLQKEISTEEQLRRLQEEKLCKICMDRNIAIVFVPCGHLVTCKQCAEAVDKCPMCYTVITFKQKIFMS

Dihydroorotate dehydrogenase (quinone), mitochondrial (Plasmodium falciparum (isolate 3D7)), sequence (Q08210 whole entry, looked up): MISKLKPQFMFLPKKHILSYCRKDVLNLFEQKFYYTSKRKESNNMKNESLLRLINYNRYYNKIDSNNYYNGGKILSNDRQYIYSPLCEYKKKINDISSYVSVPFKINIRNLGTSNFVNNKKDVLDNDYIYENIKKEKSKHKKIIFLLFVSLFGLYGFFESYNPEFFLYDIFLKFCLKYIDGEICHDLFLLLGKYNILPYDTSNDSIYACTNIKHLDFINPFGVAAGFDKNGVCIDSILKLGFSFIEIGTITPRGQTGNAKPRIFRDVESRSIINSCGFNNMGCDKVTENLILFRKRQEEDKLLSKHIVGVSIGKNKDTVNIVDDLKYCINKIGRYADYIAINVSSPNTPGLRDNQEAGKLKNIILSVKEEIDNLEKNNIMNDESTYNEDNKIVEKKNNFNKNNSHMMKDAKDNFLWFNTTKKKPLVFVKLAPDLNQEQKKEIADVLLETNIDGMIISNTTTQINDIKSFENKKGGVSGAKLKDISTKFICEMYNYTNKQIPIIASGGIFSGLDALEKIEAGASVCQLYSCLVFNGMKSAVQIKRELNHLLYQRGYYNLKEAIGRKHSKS

Structure (SMILES)	z-score [1]	z-score [2]	z-score [3]	z-score [4]	z-score [5]	z-score [6]	z-score [7]	z-score [8]	z-score [9]	z-score [10]	z-score [11]	z-score [12]	z-score [13]	composite z-score [14]	z-score [15]	z-score [16]	z-score [17]	z-score [18]	z-score [19]	composite z-score [20]
COC1(C)CN(Cc2ccccc2Br)[C@H](/C=C/c2ccccc2)[C@H](Cc2ccccc2)O1 (stereo not given in full)	0.411	1.2	0.875	-0.245	-0.0348	-0.545	-0.35 (inactive)	-0.19	-0.861	0.494 (inactive)	1.1	-0.138 (inactive)	0.832 (inactive)	-0.167 (inactive)	0.331 (inactive)	0.44 (inactive)	0.531 (inactive)	0.523 (inactive)	1.2	-0.102
O=C(CS)NCCCCCCNC(=O)[C@H]1C[C@H]2C(=O)N[C@@H](Cc3ccccc3)C(=O)N2[C@H]1c1cccc(OCCO)c1	0.0757	-0.154	0.77	0.306	0.895	-0.394	0.0403 (inactive)	-0.309	-1.12	0.311 (inactive)	-0.351	0.765 (inactive)	-0.453 (inactive)	-0.439 (inactive)	0.889 (inactive)	0.765 (inactive)	-0.0049 (inactive)	0.57 (inactive)	-0.614	0.316
CC(C)(C)OC(=O)CC[C@@]1(C(=O)O)N=C(c2ccc(OCCCO)cc2)O[C@@H]1c1ccccc1	-0.662	-0.982	-0.289	-0.764	0.335	-0.602	-0.445 (inactive)	0.855	-0.939	0.477 (inactive)	0.0648	0.313 (inactive)	0.0375 (inactive)	0.904 (inactive)	-0.043 (inactive)	1.4 (inactive)	0.0847 (inactive)	-0.202 (inactive)	0.56	-0.0918
COc1cc2c(cc1OC)CN(C(=O)[C@H]1[C@@H]3C(=O)O[C@@H](c4ccccc4)[C@@H](c4ccccc4)N3[C@@H](c3ccc(OCCO)cc3)[C@]13C(=O)Nc1ccc(C#CC4(O)CCCCCC4)cc13)CC2	0.943	0.0483	1.17	0.217	0.0846	-0.871	0.568 (inactive)	-0.338	-0.852	-0.354 (inactive)	0.0686	1.19 (inactive)	0.122 (inactive)	-0.143 (inactive)	2.91 (inactive)	3.28 (inactive)	0.457 (inactive)	1.25 (inactive)	0.378	-0.0011
COCCOC(=O)N1C(=O)[C@@]2(c3cc(C#CC4(O)CCCCCC4)ccc31)[C@H](C(=O)N1CCCCCCC1)[C@H]1C(=O)O[C@H](c3ccccc3)[C@H](c3ccccc3)N1[C@@H]2c1ccc(OCCO)cc1	0.364	1.85	0.783	-1.62	-2.6	-0.914	-2.37 (inactive)	-0.693	-0.756	1.08 (inactive)	0.304	0.397 (inactive)	0.67 (inactive)	-2.1 (inactive)	2.03 (inactive)	1.51 (inactive)	-0.151 (inactive)	0.201 (inactive)	0.918	0.293
C[C@]1(C(=O)NC2CC2)c2ccccc2C(=O)N(Cc2ccc(OC(F)(F)F)cc2)[C@H]1c1ccc(CO)cc1	-0.176	-0.138	0.415	-0.105	0.142	2.32	-0.116 (inactive)	0.917	-0.316	0.306 (inactive)	-0.268	-0.708 (inactive)	0.191 (inactive)	0.0758 (inactive)	-0.109 (inactive)	-0.474 (inactive)	0.0997 (inactive)	0.054 (inactive)	-0.254	-0.225
C=C(/C(=C/C[C@@H](OC(=O)c1ccncc1)c1ccc(OCCO)cc1)c1cc(C(=O)OC)ccc1OC)C(C)C	-0.738	0.61	0.391	-0.166	0.687	2.81	0.436 (inactive)	-0.177	-0.744	1.4 (inactive)	1.54	0.542 (inactive)	0.288 (inactive)	-0.444 (inactive)	0.224 (inactive)	-0.0338 (inactive)	0.945 (inactive)	0.52 (inactive)	0.352	-0.0916
COC(=O)C(CC#Cc1ccc2c(c1)[C@]1(C(=O)N2)[C@H](C(=O)O)[C@H]2C(=O)O[C@H](c3ccccc3)[C@H](c3ccccc3)N2[C@@H]1c1ccccc1OCCO)C(=O)OC	-0.045	-0.182	-0.219	-3.26	-4.09	-2.93	-0.236 (inactive)	-0.441	-1.98	-0.327 (inactive)	0.289	-0.307 (inactive)	0.0819 (inactive)	-18.9 (active)	2.07 (inactive)	2.55 (inactive)	0.698 (inactive)	0.202 (inactive)	-4.42	-0.0673

From PubChem BioAssay
